The source of these data is PubChem BioAssay.

Experiment [1] in a line: anti-His antibody binders, primary screen, artefact control for SMM control protein annotation, biochemical, small-molecule microarray, 635 nm fluorescence (AID 1128).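 Further: score merges feature fluorescence with signal-to-noise for each printed compound spot.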 As to conditions: anti-His Alexa647 antibody binding, higher = more signal.
For experiment [2], the system named is Human papillomavirus type 1a E7 protein (residues 1-88). Put plainly: HPV1a E7 small-molecule binders, primary screen, biochemical, small-molecule microarray, residues 1-88, 635 nm (AID 1129). As to conditions: small-molecule microarray binding, fluorescence 635 nm; higher = more signal.
In experiment [3] the target is Focal adhesion kinase 1 (Homo sapiens) (UniProt Q05397). Description: small-molecule microarray binders of FAK, primary screen, biochemical, 635/667 nm fluorescence, BSA, DTT (AID 1130).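 Further: composite of spot emission at 667 nm and signal to noise over triplicate slides.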 Conditions: PTK2 binding, 635 nm fluorescence, higher = more signal.
Sequence of Focal adhesion kinase 1 (Homo sapiens) (Q05397 whole entry, looked up): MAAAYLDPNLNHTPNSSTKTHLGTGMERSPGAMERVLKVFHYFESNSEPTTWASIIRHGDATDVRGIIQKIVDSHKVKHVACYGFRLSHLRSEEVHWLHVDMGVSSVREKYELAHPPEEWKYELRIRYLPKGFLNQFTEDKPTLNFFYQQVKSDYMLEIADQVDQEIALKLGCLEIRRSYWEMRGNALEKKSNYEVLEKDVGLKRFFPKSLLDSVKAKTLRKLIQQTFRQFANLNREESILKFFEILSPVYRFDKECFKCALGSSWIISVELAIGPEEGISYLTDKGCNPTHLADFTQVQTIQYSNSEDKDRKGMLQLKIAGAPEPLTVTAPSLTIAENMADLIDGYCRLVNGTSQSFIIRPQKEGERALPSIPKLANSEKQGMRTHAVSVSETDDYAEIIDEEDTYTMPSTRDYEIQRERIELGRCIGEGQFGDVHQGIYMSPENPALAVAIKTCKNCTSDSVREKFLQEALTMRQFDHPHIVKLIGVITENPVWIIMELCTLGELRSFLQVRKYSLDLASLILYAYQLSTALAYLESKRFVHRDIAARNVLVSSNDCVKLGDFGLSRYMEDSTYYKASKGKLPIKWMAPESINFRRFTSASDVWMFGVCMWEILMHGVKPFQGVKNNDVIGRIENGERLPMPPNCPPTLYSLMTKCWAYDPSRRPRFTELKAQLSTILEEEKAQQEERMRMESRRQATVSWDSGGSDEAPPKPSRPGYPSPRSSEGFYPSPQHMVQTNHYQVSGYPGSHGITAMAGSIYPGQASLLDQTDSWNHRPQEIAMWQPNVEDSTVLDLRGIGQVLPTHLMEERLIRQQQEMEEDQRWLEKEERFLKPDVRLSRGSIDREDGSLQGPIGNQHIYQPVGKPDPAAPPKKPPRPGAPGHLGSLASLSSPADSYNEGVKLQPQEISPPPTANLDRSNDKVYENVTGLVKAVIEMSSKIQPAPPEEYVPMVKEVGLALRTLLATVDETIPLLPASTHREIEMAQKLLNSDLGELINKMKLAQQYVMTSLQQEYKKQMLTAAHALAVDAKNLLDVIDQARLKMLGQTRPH
The test system of experiment [4] is Fibrinogen (Alexa647-labelled). Description: fibrinogen binders on compound microarrays, profiling panel, artefact control for SMM control-protein annotation, biochemical, small-molecule microarray, 635/667 nm fluorescence (AID 1131).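 Further: z-score merges 667 nm fluorescence with per-spot signal-to-noise over triplicate slides.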 Conditions: fibrinogen-A647 binding fluorescence, higher = more signal.
For experiment [5], the target named is Follistatin (Homo sapiens) (UniProt P19883). Description: follistatin binders on small-molecule microarrays, primary screen, biochemical, small-molecule microarray, 635/667 nm fluorescence (AID 1132). As to conditions: FST binding, 635 nm fluorescence, higher = more signal.
Sequence of Follistatin (Homo sapiens) (P19883 whole entry, looked up): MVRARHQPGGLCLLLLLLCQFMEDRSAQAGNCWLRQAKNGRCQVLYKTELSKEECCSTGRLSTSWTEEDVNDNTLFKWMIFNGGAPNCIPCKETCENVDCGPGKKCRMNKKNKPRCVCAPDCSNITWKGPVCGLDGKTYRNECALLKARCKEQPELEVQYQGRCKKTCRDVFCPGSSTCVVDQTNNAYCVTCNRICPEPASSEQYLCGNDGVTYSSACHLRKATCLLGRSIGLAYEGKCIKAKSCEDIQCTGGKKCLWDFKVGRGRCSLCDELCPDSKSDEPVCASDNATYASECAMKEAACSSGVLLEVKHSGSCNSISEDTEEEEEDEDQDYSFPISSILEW
Experiment [6] addresses Fibroblast growth factor 2 (Homo sapiens) (UniProt P09038). Put plainly: FGF2 binders on small-molecule microarrays, primary screen, biochemical, small-molecule microarray, 635/667 nm fluorescence (AID 1133). Conditions: small-molecule microarray binding, FGF2, fluorescence 635/667; higher = more signal.
Experiment [7] is described as follows: mitochondrial membrane potential change in A549 cells, profiling panel, cell-based, JC-1 fluorescence, basal, 24 h, 100 nL (AID 1138).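 Further: A549 lung adenocarcinoma cells under basal conditions with no added stimulus; test concentration not given here.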 Conditions: higher = more signal.
Another experiment relates to Lefty1. Description: Lefty1 binders on small-molecule microarrays, primary screen, biochemical, small-molecule microarray, 635/667 nm fluorescence (AID 1139). As to conditions: small-molecule microarray binding, fluorescence 635/667; higher = more signal.
Experiment [8] concerns wheat germ agglutinin (Triticum aestivum), Alexa647-labelled. Description: wheat germ agglutinin binders on compound microarrays, profiling panel, artefact control for SMM control-protein annotation, biochemical, small-molecule microarray, 635/667 nm fluorescence (AID 1140).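 Further: score merges 667 nm feature emission with signal to noise over triplicate slides.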 Conditions: WGA-A647 binding, 635 nm fluorescence, higher = more signal.
For experiment [9], the target named is Luciferin 4-monooxygenase (Photinus pyralis) (UniProt P08659). Put plainly: firefly luciferase enzyme inhibitors, primary screen, biochemical, luminescence, purified enzyme, 2006 set (AID 1141).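 Further: cell-free assay with purified firefly luciferase at 100 ng per well in PBS; test concentration not given here.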 As to conditions: SteadyGlo luminescence, 30 min, higher = more signal, called active from +8 up or from −8 down.
Sequence of Luciferin 4-monooxygenase (Photinus pyralis) (P08659 whole entry, looked up): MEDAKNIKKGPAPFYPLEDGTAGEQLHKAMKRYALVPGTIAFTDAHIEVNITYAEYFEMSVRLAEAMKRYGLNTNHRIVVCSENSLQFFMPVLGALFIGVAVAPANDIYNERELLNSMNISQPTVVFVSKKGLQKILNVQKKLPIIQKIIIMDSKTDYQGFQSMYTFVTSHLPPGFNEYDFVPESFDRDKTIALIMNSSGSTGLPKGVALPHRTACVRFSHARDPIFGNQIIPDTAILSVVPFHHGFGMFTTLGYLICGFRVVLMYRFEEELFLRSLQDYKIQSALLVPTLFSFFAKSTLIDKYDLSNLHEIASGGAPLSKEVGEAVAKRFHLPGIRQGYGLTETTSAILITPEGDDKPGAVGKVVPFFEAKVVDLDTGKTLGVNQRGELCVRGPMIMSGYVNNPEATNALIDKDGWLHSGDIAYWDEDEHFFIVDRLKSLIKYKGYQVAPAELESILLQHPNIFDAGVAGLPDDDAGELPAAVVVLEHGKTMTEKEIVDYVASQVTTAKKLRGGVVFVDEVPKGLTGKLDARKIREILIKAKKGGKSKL
The test system of experiment [10] is Wnt5a (protein binding on small-molecule microarray). Put plainly: Wnt5a binders on small-molecule microarray, primary screen, biophysical, 635/667 nm fluorescence (AID 1142).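 Further: fluorescence read at 667 nm with signal to noise per printed feature.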 As to conditions: 635 nm fluorescence, higher = more signal.
Experiment [11] is described as follows: cell viability in Huh7 cells, primary screen, cytotoxicity control for HCV replication inhibitor project, CellTiter-Glo luminescence, basal, 48 h (AID 1143).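 Further: Huh7 hepatoma cells carrying a hepatitis C replication reporter with no stimulus; test concentration not given here.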 As to conditions: Huh7 HCV replicon, higher = more signal, called active from +8 up or from −8 down.
The nature of experiment [12]: P. aeruginosa biofilm formation inhibitors, primary screen, PAO1 strain, BacTiter-Glo luminescence, LB-PBS (AID 1144). Conditions: 12 h, higher = more signal.
Experiment [13] in a line: CREB reporter modulators without forskolin, primary screen, cell-based, PC12, CRE-LacZ reporter, unstimulated (AID 1145). Conditions: no forskolin, luminescence, 4.5 h, higher = more signal, called active from +8 up or from −8 down.
Experiment [14] in a line: CREB reporter modulators under forskolin, primary screen, cell-based, PC12, CRE-LacZ reporter, forskolin-stimulated (AID 1146).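 Further: PC12 cells with 6xCRE LacZ reporter stimulated by forskolin 10 µM; beta-galactosidase reporter signal reflecting CREB driven transcription.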 Conditions: luminescence, 4.5 h, higher = more signal, called active from +8 up or from −8 down.
For experiment [15], the target named is Streptavidin (Streptomyces avidinii) (UniProt P22629). Description: streptavidin binders on small-molecule microarray, primary screen, artefact control for SMM compound annotation, biophysical, 635/667 nm fluorescence (AID 1147).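 Further: signal reflects streptavidin binding to arrayed compounds as a control protein.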 Conditions: streptavidin binding, higher = more signal.
Sequence of Streptavidin (Streptomyces avidinii) (P22629 whole entry, looked up): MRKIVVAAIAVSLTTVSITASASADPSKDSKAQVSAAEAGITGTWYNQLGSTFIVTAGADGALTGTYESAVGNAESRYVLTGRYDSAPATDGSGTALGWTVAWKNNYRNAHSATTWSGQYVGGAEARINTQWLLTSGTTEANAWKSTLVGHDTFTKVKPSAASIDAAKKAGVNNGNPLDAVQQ
Experiment [16] in a line: small-molecule binders of probe aInhba, primary screen, biochemical, small-molecule microarray, 635/667 nm fluorescence (AID 1148).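 Further: score merges 667nm spot fluorescence with signal-to-noise for antibody binding to printed compounds.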 As to conditions: higher = more signal.
The target of experiment [17] is Torsin-1A (Homo sapiens) (UniProt O14656). Put plainly: torsin A binders from cell lysate, primary screen, small-molecule microarray, wild-type, 635/667 nm (AID 1149). Conditions: COS7 hTOR1A-WT lysate, 635 nm fluorescence, higher = more signal.
Sequence of Torsin-1A (Homo sapiens) (O14656 whole entry, looked up): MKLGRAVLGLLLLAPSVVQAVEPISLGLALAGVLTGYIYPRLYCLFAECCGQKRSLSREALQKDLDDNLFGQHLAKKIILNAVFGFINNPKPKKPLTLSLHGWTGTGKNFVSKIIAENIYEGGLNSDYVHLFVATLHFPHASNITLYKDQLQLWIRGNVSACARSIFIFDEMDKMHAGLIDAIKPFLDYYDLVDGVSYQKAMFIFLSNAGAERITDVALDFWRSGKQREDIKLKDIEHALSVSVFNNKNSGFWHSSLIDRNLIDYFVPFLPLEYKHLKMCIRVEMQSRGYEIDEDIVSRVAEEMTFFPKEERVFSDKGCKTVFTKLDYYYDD
Experiment [18] shares this target. Description: small-molecule binders of mutant TOR1A in lysate, primary screen, cell lysate, small-molecule microarray, COS7 lysate, 635/667 nm fluorescence (AID 1150).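 Further: score pools 667 nm emission and signal to noise measuring lysate protein binding.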 Conditions: COS7 hTOR1A mutant lysate, 635 nm fluorescence, higher = more signal.
Experiment [19] has as its system Sonic hedgehog protein (Shh). Put plainly: small-molecule binders of Shh protein, primary screen, biochemical, small-molecule microarray, 635/667 nm fluorescence (AID 1151).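 Further: Shh protein binding to compounds spotted on small-molecule microarray slides; score combines spot fluorescence intensity with signal-to-noise across triplicate slides.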 Conditions: small-molecule microarray binding, 635 nm fluorescence; higher = more signal.

Each structure is given as a SMILES string. Where “and” joins values, the source holds several entries; their conditions need not be identical. Identical values can stand only once. Calls of active or inactive are those of the source. Unless noted, how the calls were made is not given here.

Sequence of Fibroblast growth factor 2 (Homo sapiens) (P09038 whole entry, looked up): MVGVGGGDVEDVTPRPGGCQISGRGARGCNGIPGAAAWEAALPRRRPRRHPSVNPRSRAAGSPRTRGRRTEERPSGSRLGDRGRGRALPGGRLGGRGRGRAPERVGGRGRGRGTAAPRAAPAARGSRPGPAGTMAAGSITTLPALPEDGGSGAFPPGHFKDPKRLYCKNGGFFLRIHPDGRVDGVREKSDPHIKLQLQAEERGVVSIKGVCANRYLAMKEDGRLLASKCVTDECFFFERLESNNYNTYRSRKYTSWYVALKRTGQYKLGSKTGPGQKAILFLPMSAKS

Regarding `COC(=O)[C@@]1(Cc2ccccc2)[C@H]2c3cc(C(=O)N(C)C)n(C[C@H](O)CO)c3C[C@H]2CN1C(=O)c1ccccc1`, the composite z-score is 0.456 and 0.65 in experiment [1]; 0.23 and 0.965 in [2]; 0.805 and 0.641 in [3]; 0.948 and 0.223 in [4]; -0.342 and 0.453 in experiment [5]; -0.378 and -0.271 in experiment [6]. Moreover, the composite z-score in the experiment on Lefty1 is -0.6 and -0.308; in [8], 0.877 and -0.0476; in experiment [10], -0.19 and 0.0986; in experiment [15], -0.0247 and 0.888; in experiment [16], -0.0817 and 0.223; with Torsin-1A (Homo sapiens) [17], -0.593 and 0.132. Moreover, the composite z-score in the experiment with Torsin-1A (Homo sapiens) [18] is 0.492 and 0.92; in [19], -0.39 and -1.19. For the same molecule, the z-score in experiment [7] is 0.207 and 0.034; in [9], 0.665 (inactive) and 1.66 (inactive); in experiment [11], 0.0129 (inactive) and 0.255 (inactive); in experiment [12], -0.256 (inactive) and -0.607 (inactive); in experiment [13], 1.35 (inactive) and 0.204 (inactive); in experiment [14] it was 0.756 (inactive) and -0.209 (inactive).
Turning to `CC(CO)N1C(=O)[C@@H]2C3C(=O)OCCC=C[C@H]3OC23C=CCN(c2ccc4ccccc4c2)C(=O)[C@@H]13` (stereo not given in full), the composite z-score in experiment [1] was 0.62 and 1.59; in experiment [2] it was -0.203 and -0.362; in experiment [3], -0.192 and 0.525; in experiment [4], -0.986 and -1.18; in experiment [5] it was -0.0475 and -0.0413; in experiment [6], -1.53 and -0.879. Besides, the composite z-score in the experiment with Lefty1 was -0.0302 and -0.337; in experiment [8], -0.388 and 0.771; in experiment [10] it was -0.758 and -0.416; in [15], -0.809 and -0.937; in experiment [16], -0.0933 and -0.584; in the experiment with Torsin-1A (Homo sapiens) [17], -1.95 and -1.75. Moreover, the composite z-score with Torsin-1A (Homo sapiens) [18] was -1.23 and -1.14; in [19], 0.0707 and -0.262. Also, the z-score in experiment [7] was 0.638 and 0.972; in experiment [9], -0.618 (inactive) and -0.657 (inactive); in experiment [11], 0.0425 (inactive) and 0.0276 (inactive); in experiment [12], 0.87 (inactive) and 1.11 (inactive); in experiment [13], 0.199 (inactive) and 0.756 (inactive); in experiment [14], -0.345 (inactive) and 0.0714 (inactive).
Consider `CO[C@@H]1C=CCC(=O)N2CCC[C@H]2C(=O)OC[C@H](C)C(=O)OC[C@H]1C`, for which the composite z-score in [1] is 0.761; in experiment [2] it was -0.624; in experiment [3], 0.0548; in experiment [4], -1.04; in experiment [5], 1.23; in experiment [6], 0.109. For the same molecule, the composite z-score in the experiment with Lefty1 was 0.864; in experiment [8], 0.508; in [10] it was -0.0492; in experiment [15] it was -0.69; in experiment [16], -0.186; with Torsin-1A (Homo sapiens) [17], 0.772. Besides, the composite z-score with Torsin-1A (Homo sapiens) [18] worked out at 1.63; in experiment [19] it was 1.64. For the same molecule, the z-score is 1.54 in [7]; -1.87 (inactive) in experiment [9]; 0.0002 (inactive) in experiment [11]; -0.789 (inactive) in [12]; -0.113 (inactive) in experiment [13]; -0.192 (inactive) in [14].
Take `COC(=O)C1=C(C)N(Cc2ccccc2)C2=C3C(=O)N(C)C(=O)[C@@H]3[C@@](O)(C(=O)OC)C(=O)N2[C@@H]1c1ccccc1`: the composite z-score is 0.21 and -0.0385 in experiment [1]; 0.311 and 0.614 in experiment [2]; 0.128 and 0.276 in experiment [3]; 0.269 and 0.335 in experiment [4]; 0.355 and 0.223 in [5]; 0.55 and 0.24 in experiment [6]. Besides, the composite z-score in the experiment on Lefty1 was -0.0227 and 0.627; in [8], 0.129 and -0.0358; in experiment [10] it was 0.147 and 0.126; in experiment [15] it was 0.378 and 0.131; in experiment [16], 0.038 and 0.0173; with Torsin-1A (Homo sapiens) [17], 0.154 and 0.161. Further, the composite z-score was 0.491 and 0.207 with Torsin-1A (Homo sapiens) [18]; -0.004 and 0.436 in experiment [19]. For the same molecule, the z-score in experiment [7] is 0.286 and 0.239; in experiment [9] it was -0.598 (inactive) and -2.38 (inactive); in experiment [11], 0.961 (inactive) and -0.294 (inactive); in experiment [12], -0.153 (inactive) and -0.448 (inactive); in experiment [13], 2.18 (inactive) and 0.992 (inactive); in experiment [14] it was -0.152 (inactive) and -0.755 (inactive).
